Tests used:
Test in all cases: yeast three-hybrid, YBZ-1, SC-Leu-His + 0.5 mM 3-AT, 4 days
Settings in all cases: tags: N-Gal4 AD-HA kept; label: inside an RPR1-promoter hybrid RNA with tandem MS2 sites; ssRNA
PUM1 PUF domain R5-PRR = PUM1 PUF domain R5-PRR (Homo sapiens, UniProt Q14671 828-1176, C1007P;Q1011R)
Method in brief: (§1)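 Each repeat of the Pumilio-1 PUF domain was randomized at its three base-contacting residues, and these libraries were co-expressed from a centromeric plasmid with matching RNA elements in strain YBZ-1. After four days on SC-Leu (input) or SC-Leu-His + 0.5 mM 3-AT (selection), the repeat regions were PCR-amplified and Illumina-sequenced. The interaction score compares variant frequency between input and selection as a log change, computed in log2 with a pseudocount of 1 for absent variants.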

PUM1 PUF domain R5-RSK = PUM1 PUF domain R5-RSK (Homo sapiens, UniProt Q14671 828-1176, C1007R;R1008S;Q1011K)
Method in brief: as §1

PUM1 PUF domain R8-HFA = PUM1 PUF domain R8-HFA (Homo sapiens, UniProt Q14671 828-1176, N1122H;Y1123F;Q1126A)
Method in brief: as §1

PUM1 PUF domain R8-IRK = PUM1 PUF domain R8-IRK (Homo sapiens, UniProt Q14671 828-1176, N1122I;Y1123R;Q1126K)
Method in brief: as §1

PUM1 PUF domain R6-EWV = molecular target: T1, PUM1 PUF domain R6-EWV (Homo sapiens, UniProt Q14671 828-1176, N1043E;Y1044W;Q1047V)
T1 sequence: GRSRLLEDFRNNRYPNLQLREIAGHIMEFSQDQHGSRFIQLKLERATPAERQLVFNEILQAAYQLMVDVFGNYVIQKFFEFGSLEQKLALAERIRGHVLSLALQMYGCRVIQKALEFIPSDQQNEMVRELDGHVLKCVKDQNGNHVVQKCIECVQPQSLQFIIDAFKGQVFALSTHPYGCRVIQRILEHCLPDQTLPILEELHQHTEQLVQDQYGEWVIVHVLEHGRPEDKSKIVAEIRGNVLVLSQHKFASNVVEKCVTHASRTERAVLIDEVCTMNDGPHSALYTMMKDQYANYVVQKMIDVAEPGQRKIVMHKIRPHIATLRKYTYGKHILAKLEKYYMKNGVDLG
Method in brief: as §1

PUM1 PUF domain R8-KHA = PUM1 PUF domain R8-KHA (Homo sapiens, UniProt Q14671 828-1176, N1122K;Y1123H;Q1126A)
Method in brief: as §1

PUM1 PUF domain R7-DFE = PUM1 PUF domain R7-DFE (Homo sapiens, UniProt Q14671 828-1176, S1079D;N1080F)
Method in brief: as §1

PUM1 PUF domain R5-QSC = PUM1 PUF domain R5-QSC (Homo sapiens, UniProt Q14671 828-1176, C1007Q;R1008S;Q1011C)
Method in brief: as §1

PUM1 PUF domain R5-SGC = PUM1 PUF domain R5-SGC (Homo sapiens, UniProt Q14671 828-1176, C1007S;R1008G;Q1011C)
Method in brief: as §1

PUM1 PUF domain R3-RRK = PUM1 PUF domain R3-RRK (Homo sapiens, UniProt Q14671 828-1176, C935R;Q939K)
Method in brief: as §1

Question: What does the source list for “GGCUAGAACUAGUGGAUCCCCCGGCGCCCGGCGGCUCGAGCCCGGGUAAGUGUCAAUAGUCUGCAUGCCGCCGGGCGCCAUGCCUGCAGGUCGACUCUAGAAAACAUG”?
Answer: binding signal (PUM1 PUF domain R5-PRR): 0.75 log2 enrichment (interaction score); binding signal (PUM1 PUF domain R5-RSK): 3.23 log2 enrichment (interaction score)

Question: For “GGCUAGAACUAGUGGAUCCCCCGGCGCCCGGCGGCUCGAGCCCGGGUAAGCGUAAAUAGUCUGCAUGCCGCCGGGCGCCAUGCCUGCAGGUCGACUCUAGAAAACAUG”, which binding signal (PUM1 PUF domain R8-HFA) is on record?
Answer: The binding signal was 3.45 log2 enrichment (interaction score).

Question: And the binding signal (PUM1 PUF domain R8-IRK)?
Answer: The binding signal was 2.54 log2 enrichment (interaction score).

Question: “GGCUAGAACUAGUGGAUCCCCCGGCGCCCGGCGGCUCGAGCCCGGGUAAGUGAAAAUAGUCUGCAUGCCGCCGGGCGCCAUGCCUGCAGGUCGACUCUAGAAAACAUG” was tested. Which binding signal (PUM1 PUF domain R6-EWV) did it give?
Answer: The binding signal was 3.43 log2 enrichment (interaction score).

Question: Which results are given for “GGCUAGAACUAGUGGAUCCCCCGGCGCCCGGCGGCUCGAGCCCGGGUAAGUGUAAAUAGUCUGCAUGCCGCCGGGCGCCAUGCCUGCAGGUCGACUCUAGAAAACAUG”?
Answer: binding signal (PUM1 PUF domain R8-KHA): 3.55 log2 enrichment (interaction score); binding signal (PUM1 PUF domain R8-HFA): 2.13 log2 enrichment (interaction score); binding signal (PUM1 PUF domain R5-PRR): 2.16 log2 enrichment (interaction score); binding signal (PUM1 PUF domain R6-EWV): 1.65 log2 enrichment (interaction score); binding signal (PUM1 PUF domain R7-DFE): 2.67 log2 enrichment (interaction score)

Question: Which binding signal (PUM1 PUF domain R5-PRR) does the source give for “GGCUAGAACUAGUGGAUCCCCCGGCGCCCGGCGGCUCGAGCCCGGGUAAGUGUUAAUAGUCUGCAUGCCGCCGGGCGCCAUGCCUGCAGGUCGACUCUAGAAAACAUG” here?
Answer: The binding signal was 3.23 log2 enrichment (interaction score).

Question: How did the binding signal (PUM1 PUF domain R5-PRR) turn out when “GGCUAGAACUAGUGGAUCCCCCGGCGCCCGGCGGCUCGAGCCCGGGUAAGUGUGAAUAGUCUGCAUGCCGCCGGGCGCCAUGCCUGCAGGUCGACUCUAGAAAACAUG” was run?
Answer: Its binding signal is 2.13 log2 enrichment (interaction score).

Question: And the binding signal (PUM1 PUF domain R5-QSC)?
Answer: The binding signal was 3.71 log2 enrichment (interaction score).

Question: And the binding signal (PUM1 PUF domain R5-SGC)?
Answer: Its binding signal is 2.36 log2 enrichment (interaction score).

Question: “GGCUAGAACUAGUGGAUCCCCCGGCGCCCGGCGGCUCGAGCCCGGGUAAGUGUAAUUAGUCUGCAUGCCGCCGGGCGCCAUGCCUGCAGGUCGACUCUAGAAAACAUG” was tested. Which binding signal (PUM1 PUF domain R3-RRK) did it give?
Answer: The binding signal was 4.07 log2 enrichment (interaction score).

— PMC8384837, “Expanding the binding specificity for RNA recognition by a PUF domain”
